Measurements taken from PubChem BioAssay (Tox21).
Several values for one entry are separate records, joined by “and”; a condition that tells them apart may be missing. Identical values can stand only once. Records with an inconclusive call do not appear. Where a call stands in place of a potency, no number is given. Some compounds were tested as several samples or in several runs, with calls that do not always agree. Activity calls are given as the source filed them. Calls come from the whole dose curve; as a rule, active = well fitted curve in the direction sought with a large enough effect in the repeat runs; inconclusive = weak or mixed curves; inactive = no such curve, though single readings can be large; an effect the other way counts as inactive or inconclusive.

What was measured:
[1] = A CellTox Green Cytotoxicity Assay to monitor cytotoxicity in HEK293 cells - 40 hour (AID 1224871); note: nearly all actives have a fitted effect of over 45% in size; note: potency is the fitted concentration of half-maximal effect
In short: (§1)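 Fluorescence intensity, read at 0, 8, 16, 24, 32 and 40 h of compound treatment, reflected dye binding to DNA of dead HEK293 cells; compounds (23 nL, DMSO) were added 5 h after plating cells with reagent.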

[2] = qHTS RealTime-Glo MT Cell Viability Assay in HEK293 cells - 16 hour (AID 1224872); note: top concentration of the series differs between compounds; nearly all actives have a fitted effect of over 50% in size
In short: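 Tox21 10K qHTS, HEK293, 600 cells/well, RealTime-Glo reagent co-dispensed with cells; 5 h preincubation, compound by pintool, 37 C, luminescence at 0–40 h.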

[3] = qHTS RealTime-Glo MT Cell Viability Assay in HepG2 cells - 8 hour (AID 1224873); note: nearly all actives have a fitted effect of over 55% in size
In short: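 HepG2 cells mixed with RealTime-Glo MT reagents (NanoLuc plus cell-permeant prosubstrate) were seeded at 600 cells/well, incubated 5 h at 37 C/5% CO2, then pinned with compounds in DMSO; nonlytic luminescence tracked viability during 40 h treatment.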

[4] = qHTS RealTime-Glo MT Cell Viability Assay in HEK293 cells - 40 hour (AID 1224874); details: RealTime-Glo luminescence; max response: stronger effect = lower value; note: nearly all actives have a fitted effect of over 50% in size
In short: (§2)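 Viable HEK293 cells reduce a cell-permeant prosubstrate; the product diffuses out and is consumed by NanoLuc in the medium to give light. Compounds went in after a 5 h incubation and plates were read over the treatment course.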

[5] = A CellTox Green Cytotoxicity Assay to monitor cytotoxicity in HEK293 cells - 24 hour (AID 1224875); note: series mostly up to about 77 µM; nearly all actives have a fitted effect of over 45% in size
In short: as §1

[6] = A CellTox Green Cytotoxicity Assay to monitor cytotoxicity in HepG2 cells - 16 hour (AID 1224876); note: nearly all actives have a fitted effect of over 45% in size; note: potency is the fitted concentration of half-maximal effect
In short: (§3)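 Using 1536-well format, dye-containing HepG2 suspension was seeded, allowed 5 h at 37 C/5% CO2, dosed by pintool with compounds, positive and negative controls, and imaged for fluorescence across 40 h.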

[7] = qHTS RealTime-Glo MT Cell Viability Assay in HepG2 cells - 32 hour (AID 1224877); note: nearly all actives have a fitted effect of over 55% in size
In short: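 Cells + NanoLuc/prosubstrate dispensed (600 cells/well) → 5 h at 37 C/5% CO2 → compounds in DMSO transferred → 40 h incubation at 37 C, luminescence read at 0, 8, 16, 24, 32, 40 h.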

[8] = A CellTox Green Cytotoxicity Assay to monitor cytotoxicity in HepG2 cells - 24 hour (AID 1224878); note: nearly all actives have a fitted effect of over 45% in size; note: potency is the fitted concentration of half-maximal effect
In short: as §3

[9] = A CellTox Green Cytotoxicity Assay to monitor cytotoxicity in HepG2 cells - 40 hour (AID 1224879); note: nearly all actives have a fitted effect of over 40% in size; note: potency is the fitted concentration of half-maximal effect
In short: as §3

[10] = qHTS RealTime-Glo MT Cell Viability Assay in HEK293 cells - 0 hour (AID 1224880)
In short: as §2

Compound	Potency [1]	outcome [2]	outcome [3]	max response [4]	Potency [5]	Potency [6]	outcome [7]	Potency [8]	Potency [9]	outcome [10]
O=[N+]([O-])c1ccc(Cl)cc1	inactive	inactive	inactive	4.49% (inactive) and 2.44% (inactive)	inactive	inactive	inactive	inactive	inactive	
Cc1cc(O)ccc1Cl	inactive	inactive	inactive	-0.728% (inactive) and -2.63% (inactive) and 0.546% (inactive)	inactive	inactive	inactive	inactive		inactive
Cc1cccc(N)c1	inactive	inactive	inactive	6.61% (inactive) and 3.01% (inactive)	inactive	inactive	inactive	inactive		inactive
COC(C)(C)CCCC(C)C/C=C/C(C)=C/C(=O)OC(C)C (configuration not stated)	inactive	inactive	inactive	0.0106% (inactive)	inactive	inactive	inactive	inactive	inactive	
O=P1(NCCCl)OCCCN1CCCl (configuration not stated)	inactive	inactive	inactive	0.555% (inactive) and 9.01% (inactive) and 5.36% (inactive)	inactive	inactive	inactive	inactive	inactive	inactive
CCCCC(CC)C(=O)Cl (configuration not stated)	inactive	inactive	inactive	14.8% (inactive) and -0.733% (inactive)	inactive	inactive	inactive	inactive		inactive
C=C(C)C(=O)OCC(CC)CCCC (configuration not stated)	inactive	inactive	inactive	1.51% (inactive)	inactive	inactive	inactive	inactive	inactive	inactive
CCOC(=O)CC(SP(=O)(OC)OC)C(=O)OCC (configuration not stated)	inactive	inactive	inactive	11.3% (inactive) and 26.8% (inactive)	inactive	inactive	inactive	inactive	inactive	inactive
C=CC#N	inactive	inactive	inactive	-6.45% (inactive) and -0.644% (inactive)	inactive	inactive	inactive	inactive		inactive
O=S(=O)(O)OOS(=O)(=O)O	inactive	inactive	inactive	2.97% (inactive) [middle of 4 runs]	inactive	inactive	inactive	inactive		inactive
CC(C)(C)C(=O)CCl	inactive	inactive	inactive	4.78% (inactive) and -0.671% (inactive)	inactive	inactive	inactive	inactive		inactive
CC(C)CCCCCCOC(=O)c1ccccc1C(=O)OCCCCCCC(C)C	inactive	inactive	inactive	12.6% (inactive) and 8.04% (inactive) and 6.43% (inactive)	inactive	inactive	inactive	inactive		inactive
N#CN=C(N)N	inactive	inactive	inactive	1.89% (inactive) and 5.69% (inactive)	inactive	inactive	inactive	inactive	inactive	inactive
O=C(O)C1C(C(=O)O)C2(Cl)C(Cl)=C(Cl)C1(Cl)C2(Cl)Cl (configuration not stated)	inactive	inactive	inactive	9.62% (inactive) and 1.68% (inactive)	inactive	inactive	inactive	inactive		inactive
COP(=S)(OC)SCN1C(=O)c2ccccc2C1=O	inactive	inactive	inactive	11.4% (inactive) and 4.29% (inactive) and 1.87% (inactive)	inactive	inactive	inactive	inactive	inactive	
ClC(Cl)c1ccccc1	inactive	inactive	inactive	4.95% (inactive) and 0.497% (inactive)	inactive	inactive	inactive	inactive	inactive	inactive
CN(C)C(=O)C(c1ccccc1)c1ccccc1	inactive	inactive	inactive	1.04% (inactive) and -0.357% (inactive)	inactive	inactive	inactive	inactive		inactive
N#Cc1ccccn1	inactive	inactive	inactive	-0.449% (inactive) and 4.77% (inactive)	inactive	inactive	inactive	inactive	inactive	inactive
Cl[C@H]1OCCO[C@@H]1Cl	inactive	inactive	inactive	9.41% (inactive) and 3.91% (inactive)	inactive	inactive	inactive	inactive	inactive	
Cl/C=C/Cl	inactive	inactive	inactive	-5.85% (inactive) and -1.58% (inactive) and 0.395% (inactive)	inactive	inactive	inactive	inactive		inactive
CC(=O)C1CCOC1=O (configuration not stated)	inactive	inactive	inactive	3.16% (inactive) and 1.64% (inactive)	inactive	inactive	inactive	inactive	inactive	inactive

Compound	Potency [1]	outcome [2]	outcome [3]	max response [4]	Potency [5]	Potency [6]	outcome [7]	Potency [8]	Potency [9]	outcome [10]
CCCCCCCCCCCCCCCCCC(=O)O	inactive	inactive	inactive	2.01% (inactive) and -1.45% (inactive) and 0.984% (inactive)	inactive	inactive	inactive	inactive	inactive	inactive
O=C(O)Cc1ccccc1	inactive	inactive	inactive	21.7% (inactive) and 3.56% (inactive)	inactive	inactive	inactive		inactive	
Cc1cccc(C)c1NC(=O)CN1CCCC1=O	inactive	inactive	inactive	1.79% (inactive) and -7.42% (inactive) and 6.42% (inactive)	inactive	inactive	inactive	inactive		inactive
COP(=S)(OC)Oc1ccc(SC)c(C)c1	inactive	inactive	inactive	-4.14% (inactive) and -8.35% (inactive) and 5.42% (inactive)	inactive	inactive	inactive	inactive	inactive	inactive
c1ccc2c(c1)CCCC2	inactive	inactive	inactive	1.92% (inactive) and 10.6% (inactive)	inactive	inactive	inactive	inactive	inactive	inactive
CNC(=O)O/N=C(\SC)C(=O)N(C)C	inactive	inactive	inactive	-3.21% (inactive) and 9.55% (inactive)	inactive	inactive	inactive	inactive	inactive	inactive
C[C@]12CC[C@H](O)CC1=CC[C@@H]1[C@@H]2CC[C@]2(C)C(=O)CC[C@@H]12	inactive and 43.6 µM (active)	inactive	inactive	-15.5% (inactive)	inactive	inactive	inactive	inactive		inactive
OC[C@@H](O)[C@H]1O[C@@H]2O[C@H](C(Cl)(Cl)Cl)O[C@@H]2[C@H]1O	inactive	inactive	inactive	-9.36% (inactive) and 2.42% (inactive)	inactive	inactive	inactive	inactive	inactive	inactive
ClCCOCCCl	inactive	inactive	inactive	-3.17% (inactive) and -5.17% (inactive)	inactive	inactive	inactive	inactive	inactive	
Nc1cc(Cl)cc(Cl)c1	inactive	inactive	inactive	-2.18% (inactive) and 1.19% (inactive)	inactive	inactive	inactive	inactive	inactive	inactive
CNC(=O)O/N=C/C(C)(C)S(C)=O (configuration not stated)	inactive	inactive	inactive	16.8% (inactive) and -17.7% (inactive)	inactive	inactive	inactive		inactive	
COc1nc(NC(C)C)nc(NC(C)C)n1	inactive	inactive	inactive	-0.66% (inactive) and 0.377% (inactive)	inactive	inactive	inactive		inactive	
NNc1ccccc1	inactive	inactive	inactive	3.45% (inactive) [middle of 5 runs]	inactive	inactive	inactive		inactive	inactive
OCc1ccco1	inactive	inactive	inactive	1.99% (inactive) and 6.54% (inactive)	inactive	inactive	inactive		inactive	
CC(=O)/C=C/c1ccccc1	inactive	inactive	inactive	7.83% (inactive) and 3.04% (inactive) and 5.74% (inactive)	inactive	inactive	inactive		inactive	inactive
CN1C(=O)CCS(=O)(=O)C1c1ccc(Cl)cc1 (configuration not stated)	inactive	inactive	inactive	4.07% (inactive) and -0.966% (inactive)	inactive	inactive	inactive		inactive	inactive
N#Cc1cccc(C#N)c1	inactive	inactive	inactive	2.43% (inactive) and 3.42% (inactive)	inactive	inactive	inactive		inactive	
Cc1ccccc1N	inactive	inactive	inactive		inactive	inactive	inactive		inactive	inactive
CC12CC1(C)C(=O)N(c1cc(Cl)cc(Cl)c1)C2=O (configuration not stated)	inactive	inactive	inactive	1.77% (inactive) and 7.9% (inactive)	inactive	inactive	inactive		inactive	inactive
Cc1ccc(N)cc1	inactive	inactive	inactive	-16.7% (inactive) and 1.44% (inactive) and -0.523% (inactive)	inactive	inactive	inactive			inactive
Cc1cccc(N)c1C	inactive	inactive	inactive	-0.402% (inactive) and 10.2% (inactive)	inactive	inactive	inactive		inactive	inactive

Compound	Potency [1]	outcome [2]	outcome [3]	max response [4]	Potency [5]	Potency [6]	outcome [7]	Potency [8]	Potency [9]	outcome [10]
OCCCCO	inactive	inactive	inactive	2.32% (inactive) and 1.82% (inactive)	inactive	inactive	inactive		inactive	inactive
COC(=O)Nc1cccc(OC(=O)Nc2cccc(C)c2)c1	inactive	inactive	inactive	3.85% (inactive) and -5.62% (inactive)	inactive	inactive	inactive			inactive
O=C(O)C(Br)Br	inactive	inactive	inactive	-0.855% (inactive) and 1.09% (inactive)	inactive	inactive	inactive		inactive	inactive
CNc1cnn(-c2cccc(C(F)(F)F)c2)c(=O)c1Cl	inactive	inactive	inactive	-24.9% (inactive) and -29.1% (inactive)	inactive	inactive	inactive			inactive
C=CC(=O)OCCCCCC(C)C	inactive	inactive	inactive	-0.829% (inactive) and 3.33% (inactive)	inactive	inactive	inactive			inactive
CC[N+](=O)[O-]	inactive	inactive	inactive	7.02% (inactive) and 16.9% (inactive)	inactive	inactive	inactive		inactive	inactive
O=C(O)CCCc1ccc(N(CCCl)CCCl)cc1	inactive	inactive	inactive		inactive	inactive	inactive		inactive	inactive
CN(C)NC(=O)CCC(=O)O	inactive	inactive	inactive	2.52% (inactive) and 2.58% (inactive)	inactive	inactive	inactive		inactive	inactive
Cc1ccc(O)c(C)c1	inactive	inactive	inactive	4.17% (inactive) and 0.581% (inactive)	inactive	inactive	inactive		inactive	inactive
CNCC(O)c1ccc(O)cc1 (configuration not stated)	inactive	inactive	inactive	4.3% (inactive) and -3.08% (inactive)	inactive	inactive	inactive		inactive	inactive
Clc1cnc(Oc2ccc(Oc3ncc(Cl)cc3Cl)cc2)c(Cl)c1	24.5 µM (active)	inactive	inactive	-4.51% (inactive) and -10.8% (inactive)		inactive	inactive	inactive		
CCNc1nc(Cl)nc(NC(C)C)n1	inactive	inactive	inactive	2.47% (inactive) and -5.57% (inactive)	inactive	inactive	inactive		inactive	inactive
CN(C)C(=O)Cl	inactive	inactive	inactive	1.46% (inactive) and 5.01% (inactive)	inactive	inactive	inactive		inactive	inactive
O=[N+]([O-])c1ccc(Cl)c(Cl)c1	inactive	inactive	inactive	-5.48% (inactive) and 3.8% (inactive)	inactive	inactive	inactive		inactive	inactive
Oc1c(Br)cc(Br)cc1Br	inactive	inactive	inactive	-1.22% (inactive)	inactive	inactive	inactive			inactive
CCCOC(=O)c1ccccc1C(=O)OCCC	inactive	inactive	inactive	0.157% (inactive) and 0.878% (inactive)	inactive	inactive	inactive			inactive
Oc1ccc(Cl)cc1	inactive	inactive	inactive	3.34% (inactive) and 1.68% (inactive) and 3.82% (inactive)	inactive	inactive	inactive		inactive	
CN(C)C(=O)Nc1cccc(C(F)(F)F)c1	inactive	inactive	inactive	-22.8% (inactive) and -6.94% (inactive)	inactive	inactive	inactive			inactive
O=[N+]([O-])c1cc([As](=O)(O)O)ccc1O	inactive	inactive	inactive	6.64% (inactive) and -3.36% (inactive) and 2.24% (inactive)	inactive	inactive	inactive		inactive	
CC(C)c1cccc(C(C)C)c1O	24.5 µM (active) and 43.6 µM (active) and inactive	inactive	inactive	-0.191% (inactive) and -2.39% (inactive) and 0.656% (inactive)		43.6 µM (active) and inactive	inactive	43.6 µM (active) and inactive	43.6 µM (active) and inactive	
